Experimental data from PubChem BioAssay AID1259343 (VanderVen Lab, College of Veterinary Medicine, Cornell …, 2017).
Hit rate of the full screen: of about 6,200 compounds, about 2,900 (47%) were called active. The set was probably picked from earlier hits. The list shows a part of the results. A number with no mark means an inactive call. Rule as the data show it: active = inhibition above about 50%; inactive = the rest.

experiment: Mycobacterium tuberculosis growth inhibition, primary screen (AID 1259343); settings: inhibition: at 10 µM, hits give high values; outcome: 10 uM

SMILES | inhibition
O=C(CN1CCCc2cc(F)ccc21)NCc1ccco1 | 44%
O=c1c2ccccc2[nH]c(=S)n1C1CCCC1 | 90.2% (active)
CC(C)Oc1ccc(CCNC(=O)c2cc(COc3ccc(F)c(F)c3)on2)cc1 | inactive
Cc1cccc(-c2nc3c(NCc4cccc(N(C)C)c4)nccc3[nH]2)c1 | 76.8% (active)
CCc1cc(=O)[nH]c(-n2nc(C)cc2NC(=O)C2CC2)n1 | 101% (active)
NC(=O)c1ccc(C(=O)N2CCC(=Cc3ccccc3)CC2)cc1 | -6.19%
Cc1ccc(N2C(=O)N(CCOc3cccc(Br)c3)C(=O)C2C)cc1 (centres undefined) | 27.6%
CN(Cc1cccc2cnccc12)S(=O)(=O)NCc1ccccc1 | 20.2%
O=C(Cc1c(F)cccc1Cl)Nc1nc2c(s1)CCCC2 | 95.5% (active)
O=C1c2cccc(O)c2CCN1Cc1ccc(Br)cc1 | 19.3%
CCn1cc(NC(=O)c2cc3ccc(C(C)(C)C)cc3[nH]2)ccc1=O | -0.51%
CC(C)(C)c1ccc(-c2csc(NC=C(C#N)C#N)n2)cc1 | 75.2% (active)
Cc1ccccc1C1CCCN(Cc2nc(CC3CC3)no2)C1 (centres undefined) | 17%
COc1ccc(NC(=O)CSc2n[nH]c(C3CC3)n2)cc1 | 78.8% (active)
COCCNC(=S)NN=C(C)c1ccc(Cl)s1 | 79.3% (active)
CCc1ccc(CNC(=O)c2cc(F)ccc2Br)s1 | 59.5% (active)
CC1(Cc2ccccc2Cl)C(=O)Nc2c(Cl)ccc(Cl)c21 (centres undefined) | 20.4%
Fc1cccc(-c2nc3c(NCc4ccccc4)nccc3[nH]2)c1 | 58.3% (active)
Cc1cc(N2CC[C@@H](c3ccc4c(c3)OCO4)[C@H](O)C2)nc2cc(F)ccc12 | 11.3%
CC1CCC(C(C)C)C(OC(=O)COC(=O)c2ccc([N+](=O)[O-])o2)C1 (centres undefined) | 10.8%
Cc1cccc(-c2ccc(NC(=O)C3CCN(C(=O)c4ccc(F)cc4)CC3)cc2)c1 | 81.5% (active)
O=S(=O)(Nc1cc(Cl)ccc1F)c1cc(Cl)ccc1Cl | 28.1%
CCCC(CCC)=NNc1ncnc2sc(C)c(C)c12 | 96.3% (active)
CCCc1nc(C(=O)N2C[C@H]3CC=CC[C@H]3C2)cs1 | 58.6% (active)
CC12CCC3C(=CCc4cc(O)ccc43)C1CCC2=O (centres undefined) | 43.2%
CCOc1ccccc1CNC(=O)c1ccc(-c2cc(-c3ccc(Cl)cc3Cl)[nH]n2)cc1 | 31.1%

SMILES | inhibition
CC(NS(=O)(=O)c1ccc(Cl)cc1)C1CC2CCC1C2 (centres undefined) | -15.9%
O=C(Nc1ccc2c(c1)CN(C(=O)/C=C/c1cccs1)CC2)c1ccccn1 | 58.9% (active)
Cc1cc(NC(C)C(=O)N(C)Cc2ccccc2)ccc1Br (centres undefined) | 50.4% (active)
O=C(CN1CCc2ccccc2C1)NCC1CCN(c2ccccc2)C1 (centres undefined) | 91.3% (active)
CC(C)CSc1ncnc2c1cnn2-c1ccccc1 | 59.5% (active)
CC1=CCCC(C)(C)C1C=CC(C)=NNc1nc2ccccc2[nH]1 (centres undefined) | 36.3%
Cc1nn(S(=O)(=O)c2cccc([N+](=O)[O-])c2)c(C)c1S(=O)(=O)N1CCCC(C)C1 (centres undefined) | -15.4%
COc1ccc(S(=O)(=O)N2CC3(C)CC2CC(C)(C)C3)cc1 (centres undefined) | 24.4%
COC(=O)c1ccc(Nc2ccc(OCC3CCCO3)cc2)nn1 (centres undefined) | 93.6% (active)
Cc1ccc(/C=C2\CNC/C(=C\c3ccc(C)cc3)C2=O)cc1 | 27.8%
Clc1cccc(CSc2nnc(-c3ccc4c(c3)OCO4)o2)c1 | 41.6%
COc1ccc(CN(C)C2CC(=O)N(c3c(C)cccc3C)C2=O)c(OC)c1 (centres undefined) | 101% (active)
O=c1c2sccc2nc(SCCc2ccccn2)n1-c1ccccc1 | 12.8%
Cc1nc(C(C)C)sc1C(=O)Nc1nc2ccccc2[nH]1 | 100% (active)
Fc1ccc(NN=C2c3ccccc3-c3ccccc32)cc1 | 44.1%
C/C(=C/C(=O)C(C#N)c1nc2cc(Cl)ccc2s1)C1CC1 (centres undefined) | 63.6% (active)
S=c1[nH]nc(COc2ccc(Cl)cc2Cl)o1 | 79.7% (active)
O=C(NS(=O)(=O)Cc1ccccc1)c1sccc1C1CC1 | 10.6%
COc1ccc(C(=O)Nc2cc(C)nn2-c2nc(C)c(C)c(=O)[nH]2)c(OC)c1 | 26.6%
Cn1nc(C(F)(F)F)cc1-c1ccc(C(=O)O)s1 | 46.4%
CN=c1scc(-c2ccc(F)cc2)n1N=C(C)c1ccncc1 | 18.1%
CCN(CC)S(=O)(=O)c1ccc(C(=O)Nc2nc(-c3ccccc3)cs2)cc1 | 35.8%
COc1cc(C=NOCc2cccc3ccccc23)ccc1OC(F)F | 52.4% (active)
O=C1c2cccc(O)c2CCN1Cc1ccc(Cl)cc1 | 58% (active)
O=C(CSc1nncs1)Nc1ccc2oc3ccccc3c2c1 | 92.2% (active)
Cc1cc(C)cc(-c2nn(CN3CCOCC3(C)C)c(=S)o2)c1 | -38.7%

SMILES | inhibition
CCCS(=O)(=O)N1CCc2[nH]c3ccc(F)cc3c2C1 | 22.7%
COc1ncc(C(=O)N2CCCC(COc3cccc(F)c3)C2)cn1 (centres undefined) | 36.7%
CN(CCCC(=O)Nc1ccc2[nH]c(=S)oc2c1)C(=O)OC(C)(C)C | 73.7% (active)
COc1cccc(CN(C)C(=O)c2cc3ccccc3o2)c1OC | 39.1%
O=C(O)c1cc([N+](=O)[O-])ccc1NCCCc1ccccc1 | -0.63%
CCCc1cc(=O)[nH]c(-n2nc(C)cc2NC(=O)C(C)(C)Oc2ccc(Cl)cc2)n1 | 2.87%
CCCCN(C)c1ccc(C(=O)N2CCc3sccc3C2)cc1 | 9.79%
CC1CN(C(=O)CN2CCc3sccc3C2c2cccc(F)c2)CCN1C(=O)Nc1ccc([N+](=O)[O-])cc1 (centres undefined) | -36.2%
COc1cc(C(=O)N2CCOC(COc3cccc(C(F)(F)F)c3)C2)ccc1F (centres undefined) | 62.2% (active)
Brc1ccc(NN=C(N=Nc2nn[nH]n2)c2ccccc2)cc1 | 29.1%
C=CCc1cc([N+](=O)[O-])ccc1O | 101% (active)
O=C(c1cc(COc2ccc3c(c2)CCCC3)on1)N1CCCN(c2ncccn2)CC1 | 71.4% (active)
CC(=O)NCCC(=O)Nc1ccc(Oc2ccc(C#N)cc2)c(Cl)c1 | -2.79%
Cc1cc(C(=O)Nc2ccc(OC(F)F)c(Cl)c2)on1 | 91.1% (active)
O=C(Nc1nc(-c2ccc(Br)cc2)cs1)c1cc(Cl)ccc1[N+](=O)[O-] | 94.8% (active)
COc1ccc2c(c1)CC(c1nc(Cc3ccc(F)cc3)no1)CO2 (centres undefined) | 63.1% (active)
CC1CC(C)CN(S(=O)(=O)NCc2cc3ccccc3[nH]2)C1 (centres undefined) | 27.9%
CCOc1cccc(-c2cccc(-n3cnnc3)c2)c1 | 66% (active)
CCOC(=O)C1(Cc2cccc(C(F)(F)F)c2)CCN(Cc2ccc(C#CCCO)cc2)CC1 | 51.2% (active)
Cc1ccc2nc3sc(C(=O)O)cc3cc2c1 | 7.83%
CCn1c(=S)[nH]c2scc(-c3cccs3)c2c1=O | 98.8% (active)
CNc1ccc(-c2ccc(CC#N)cc2)cn1 | 38.5%
COC(=O)c1ccc(C=Cc2ccc3cccc(O)c3n2)cc1 | 63.1% (active)
CN(Cc1nnc(-c2ccc(F)cc2)o1)C1C2CCOC2C1(C)C (centres undefined) | 21.1%
CC(=NNC(=S)NC1CCCCC1)c1ccc(C)o1 | -13.8%
CC(C)c1ccc(C2N=C(N)Nc3nc4ccccc4n32)cc1 (centres undefined) | 13.8%

SMILES | inhibition
O=S(=O)(Nc1ccc(F)c(F)c1F)c1ccc(Cl)c2ncccc12 | 63% (active)
O=C(NCC1CCC2(CC1)OCCO2)c1ccc(Cl)cc1F | -19.8%
O=C1C(=C2SCCS2)CCCC12CC2c1ccccc1 (centres undefined) | 50.8% (active)
C/C(Cl)=C\COc1cc(C)nc2ccc(Br)cc12 | 99.8% (active)
COc1ccc(OC)c(C(=O)c2coc3ccc(OC)cc23)c1 | 17.3%
C/C(=C\c1ccco1)CN1CCN(c2nc3cc(C)ccc3o2)CC1 | 94.4% (active)
CCC(C)n1nccc1NC(=O)c1n[nH]c2ccccc2c1=O (centres undefined) | 3.7%
O=c1ccc(-c2ccc(Cl)cc2)nn1Cc1ccccc1F | 70.5% (active)
COc1ccccc1/C=C/C=C1N=C(/C=C/c2ccc(C)cc2)OC\1=O | 81.8% (active)
O=C(Nc1ncc(-c2ccccc2)s1)C1CSCCS1 (centres undefined) | 95.8% (active)
CC(C)(C)n1ncc(NCC2CCCc3ccccc32)c(Cl)c1=O (centres undefined) | 22.4%
CN(N=Cc1sc2ccccc2c1O)c1ccccc1 | -9.99%
O=C(NS(=O)(=O)c1ccc2c(c1)OCCCO2)c1ccc(F)cc1 | -7.16%
O=C(NCC(c1ccco1)N1CCc2ccccc21)C(=O)Nc1ccccc1[N+](=O)[O-] (centres undefined) | 5.43%
Cc1ccc(N2CCN(C(=O)C34CC5CC(CC(C5)C3)C4)CC2)cc1Cl | 10.8%
CC(C)Cc1cc(C(=O)N2CCOC(CCCc3ccccc3)C2)n[nH]1 (centres undefined) | 54.1% (active)
O=C(CSc1nnnn1-c1ccccc1)NNC(=O)c1ccc(O)cc1O | 11.6%
CCOC(=O)CSc1nnc(CNc2ccc(C)c(Cl)c2)n1C | 94.2% (active)
Cc1c(NC(=S)NC(=O)c2ccc(Br)o2)c(=O)n(-c2ccccc2)n1C | -13.3%
Fc1ccc(OCc2nc(CSc3nnnn3C3CC3)cs2)cc1 | 4.6%
O=C(NC1CCCCC1)c1ccc(C(F)(F)F)nc1 | 57.1% (active)
CCC(C)C(=O)Nc1nc(-c2ccc(OC)c(F)c2)cs1 (centres undefined) | 0.73%
O=C1N=c2ccccc2=C1N=Nc1c(O)[nH]c2c(Cl)cc(Cl)cc12 | 80% (active)
Cn1c(Cc2ccccc2)nn(CN2CCC3(CC2)OCCO3)c1=S | 8.21%
CCCNc1ncnc2c1c(-c1ccccc1)cn2-c1ccccc1 | 95.8% (active)
C(=Cc1ccccc1)C=NNc1ncnc2ccccc12 | 99.2% (active)
